Each structure is given as a SMILES string. Results filed as inconclusive are left out. The source made the active and inactive calls. The call rests on the fitted dose curve; in most records, active means well fitted curve in the direction sought with a large enough effect; inconclusive means small, poorly fitted or top-dose-only effect, or another doubt; inactive means no such curve, though single readings can be large or run the other way.

Chain of Polyunsaturated fatty acid lipoxygenase ALOX15 (Homo sapiens) (P16050 whole entry, looked up): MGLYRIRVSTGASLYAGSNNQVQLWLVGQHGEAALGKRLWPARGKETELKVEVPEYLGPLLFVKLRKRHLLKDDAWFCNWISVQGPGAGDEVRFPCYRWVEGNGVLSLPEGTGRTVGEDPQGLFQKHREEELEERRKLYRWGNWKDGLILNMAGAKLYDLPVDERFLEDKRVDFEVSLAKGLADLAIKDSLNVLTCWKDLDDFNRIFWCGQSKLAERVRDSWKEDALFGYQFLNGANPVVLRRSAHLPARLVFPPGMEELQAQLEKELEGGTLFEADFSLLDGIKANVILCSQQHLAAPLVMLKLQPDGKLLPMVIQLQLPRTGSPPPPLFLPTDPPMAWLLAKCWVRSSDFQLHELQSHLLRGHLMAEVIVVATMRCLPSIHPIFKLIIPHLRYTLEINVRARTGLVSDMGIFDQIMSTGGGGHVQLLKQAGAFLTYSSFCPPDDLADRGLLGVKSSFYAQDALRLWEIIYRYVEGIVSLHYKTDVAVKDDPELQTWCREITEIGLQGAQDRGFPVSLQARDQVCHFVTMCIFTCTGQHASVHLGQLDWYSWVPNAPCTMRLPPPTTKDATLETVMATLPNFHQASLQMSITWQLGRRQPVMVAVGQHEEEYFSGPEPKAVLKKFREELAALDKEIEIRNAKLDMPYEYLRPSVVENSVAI

This assay addresses Polyunsaturated fatty acid lipoxygenase ALOX15 (Homo sapiens) (UniProt P16050). Briefly: Counterscreen qHTS for inhibitors of human arachidonate 12S-lipoxygenase (ALOX12): ALOX15 Assay. To be noted: purified ALOX15 enzyme activity; series mostly up to 110 µM. The method in brief: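 Xylenol orange–ferric complex formation, read as the 573 nm to 405 nm absorbance ratio, tracks product from 50 uM arachidonic acid turned over for 30 min at RT. Enzyme is 40 nM ALOX15, pH 7.5 HEPES buffer, compound-preincubated 15 min.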
On the technique in general: Counterscreens check selectivity or assay interference.
`COc1ccc(N2CC3CCC(C2)N3Cc2cccc(Cl)c2)cc1`: the compound was classed as inactive. The value for `COc1ccc(-c2nc(C3CC3)nc3c2CCN(Cc2ccc(C#N)cc2)CC3)cc1` was “inactive”. For the compound `O=C(C1CCCC1)N1Cc2ccccc2CC2(CCCN(CC3CCNC3)C2)C1` (configuration not stated), the compound was called inactive. Take `O=c1[nH]c(C2CCCN(Cc3ccc(-c4cc(F)cc(F)c4)cc3)C2)nc2ccc(F)cc12` (configuration not stated): the call was inactive. The value for `Cc1cc(C(=O)NC2CCCC2)c2c(C3CCNCC3)noc2n1` was “inactive”; that for `Cc1cc(C(=O)N2CCC(F)CC2)c2c(C3CCCN3)noc2n1` (configuration not stated) was “inactive”; that for `Cn1nc(C2CCCNC2)c2c(C(=O)NC3CC3)cc(C3CC3)nc21` (configuration not stated) was “inactive”. As for `COc1ccccc1CNc1ncnc2c1CN(C1CCCNC1)C(=O)CN2C` (configuration not stated), the compound was classed as inactive. For `O=C1NCc2ccccc2CC12CCN(Cc1ccccc1Cl)C2` (configuration not stated), the result was inactive.

Regarding `Cc1ccc(C(=O)N2CCc3nc(C4CC4)nc(-c4ccc(Cl)cc4)c3C2)cc1`, the outcome was inactive. The value for `CCC(CC)Nc1ncnc2c1CN(C1CCCNCC1)C(=O)CN2C` (configuration not stated) was “inactive”; that for `O=C(c1ccc(Cl)cc1)N1CC2(CCN(Cc3ccc(Cl)cc3)C2)Cc2ccccc21` (configuration not stated) was “inactive”; that for `O=C1NCc2ccccc2CC12CCCN2Cc1ccc(O)cc1O` (configuration not stated) was “inactive”. For `COCCNC(=O)c1cc(-c2ccc(OC)cc2)nc2onc(C3CCNC3)c12` (configuration not stated), the compound was called inactive. Take `COc1ccc(N(C)C2CN(C(=O)OC(C)(C)C)C2)cc1`: the compound was classed as inactive.

Turning to `O=C(c1cn2c(n1)CN([S+](=O)([O-])c1cccc(C(F)(F)F)c1)CC2)N1CCOCC1`, the compound was classed as inactive. As to `CN1CC(=O)N(C2CCCNCC2)Cc2c1ncnc2N1CCC(N2CCCC2)CC1` (configuration not stated), the compound was called inactive.

As for `O=C(c1ccccc1)N1CCn2c(nn(-c3cccc(Cl)c3)c2=O)C1`, the result was inactive.

Regarding `CCOc1cccc(CN2CCC3(Cc4ccccc4CNC3=O)C2)c1` (configuration not stated), the compound was called inactive. Turning to `CN1CC(=O)N(C2CCCNC2)Cc2c(NCC(C)(C)C)ncnc21` (configuration not stated), the compound was called inactive.

With `O=C1NC(=NC2CCCC2)C2(CCN(CC3CCCCC3)CC2)N1c1cc(F)cc(F)c1`, the call was inactive. Turning to `CCN(c1ccc2c(c1)OCO2)C1CN(C(=O)OC(C)(C)C)C1`, the result was inactive. Regarding `O=C1Nc2ccccc2CN(CC2CCCCC2)C12CCNCC2`, the compound was called inactive. Then `O=C1NCc2ccccc2CC12CCN(Cc1ccc([N+](=O)[O-])cc1)C2` (configuration not stated), with “inactive”. Then `NCCCC(=O)N1CCC2(CC1)CC(NC(=O)CN)c1ccccc12` (configuration not stated), with “inactive”; and `Cn1nc(C2CCCN2)c2c(C(=O)NCc3ccc(F)cc3)cc(C3CC3)nc21` (configuration not stated), with “inactive”; and `CCCC(=O)N1Cc2ccccc2CC2(CCN(Cc3ccccc3)CC2)C1`, with “inactive”. In the case of `O=C1NCc2ccccc2CC12CCN(Cc1cccc(C(F)(F)F)c1)C2` (configuration not stated), the outcome was inactive.

Regarding `CC(=O)N1Cc2ccccc2CC2(CCCCN2Cc2ccccn2)C1` (configuration not stated), the compound was called inactive. Take `Cn1nc(C2CCNC2)c2c(C(=O)NCc3ccc(F)cc3)cc(C3CC3)nc21` (configuration not stated): the call was inactive. With `Cc1ccc(-c2cccc(CN3CCCC(c4nc5ccc(F)cc5c(=O)[nH]4)C3)c2)c(C)c1` (configuration not stated), the compound was classed as inactive.

For the compound `COc1ccc(CC(=O)N2Cc3ccccc3CC3(CCN(CC4CCNC4)C3)C2)cc1` (configuration not stated), the result was inactive. Then `C[S+](=O)([O-])N1Cc2ccccc2CC2(CCCN2CC2CCNCC2)C1` (configuration not stated), with “inactive”; and `O=[S+]([O-])(c1ccncc1)c1nnn2c1nc(NCc1ccc(F)cc1)c1ccccc12`, with “inactive”; and `CN1CCCC2(Cc3ccccc3CN(C(=O)c3ccc(Cl)cc3)C2)C1` (configuration not stated), with “inactive”.

Regarding `NCCCC(=O)N1CCC2(CC1)CN(C(=O)Cc1ccc(Cl)cc1)CCO2`, the result was inactive. Then `CC(C)CNC(=O)c1cc(C2CC2)nc2onc(C3CCNCC3)c12`, with “inactive”.

These data come from PubChem BioAssay AID1671192 (National Center for Advancing Translational Sciences (NCATS), 2021).
